Results on 32 sequences are retold here after article PMC7819943, “Rice protein-binding microarrays: a tool to detect cis-acting elements near promoter regions in rice”.

Over roughly 35,000 sequences, “fluorescence intensity (a.u.)” has its median near 10,000; the highest 2% begin near 52,000. This is one part of a sample in which the highest values are shown more often than they occur.

The assay concerns the target T1, OsWOX13 (Oryza sativa, UniProt Q5QMM3 1-267).
T1 sequence: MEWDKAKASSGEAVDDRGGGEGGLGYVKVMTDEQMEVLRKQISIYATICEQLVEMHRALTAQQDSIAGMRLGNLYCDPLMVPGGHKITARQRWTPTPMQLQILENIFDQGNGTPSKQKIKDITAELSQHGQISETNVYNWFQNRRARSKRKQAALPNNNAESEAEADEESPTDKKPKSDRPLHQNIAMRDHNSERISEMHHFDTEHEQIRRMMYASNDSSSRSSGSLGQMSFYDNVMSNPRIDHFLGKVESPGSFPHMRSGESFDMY
Briefly: protein-binding microarray (RPBM); PBS, 2% BSA, 51.3 ng/ul salmon testes DNA, 50 uM zinc acetate, 200 nM TF, 25 C, 1 h; high values mean tight binding. The note with it: protein: recombinant; tags: N-terminal polyhistidine and DsRed monomer fusion (pET32a); label: CyDye5-dUTP incorporated in the synthesized complementary strand; 3' TTTTT single-stranded linker to array surface; dsDNA, one strand shown. Put shortly:
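Transcription factors were each fused at the N-terminus to a polyhistidine tag plus DsRed and expressed in E. coli BL21-CodonPlus before Ni–NTA purification. Binding to a double-stranded custom Agilent array was carried out with 200 nM protein at 25 °C for 1 h in PBS, 2% BSA, salmon testes DNA and 50 µM zinc acetate. The binding signal is per-feature fluorescence intensity, in arbitrary units, on an Axon 4000B scanner.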
With “ACAAAACCATTTGTGATTTTCTTTGAGTGCCCAGTTTTGTCGGAGTCACCTAGTGCAG”, the binding signal is 3210 fluorescence intensity (a.u.). Turning to “ATACTGCTGTAACATTTGATTGGATTGAAAGGATATCGCTCGGAGTCACCTAGTGCAG”, the binding signal is 20500 fluorescence intensity (a.u.).

Consider “ATTAACTATAAATGATTTGGAGTCAATAGTTGGCTATAATCGGAGTCACCTAGTGCAG”, for which the binding signal was 16100 fluorescence intensity (a.u.).

On to “CATAATTGGTAAATTTGCGGGTTCAATTCCTGCTGGATGCCGGAGTCACCTAGTGCAG”, for which the binding signal was 59500 fluorescence intensity (a.u.). In the case of “AGTAGTTAATTGGATTGGGCCGGGCCCACCGGCCCACGGCCGGAGTCACCTAGTGCAG”, the binding signal was 30300 fluorescence intensity (a.u.). For the sequence “AGTAATTGATTGGCCGGATGCTACCGGTAGTTACTGACTACGGAGTCACCTAGTGCAG”, the binding signal is 60500 fluorescence intensity (a.u.). Take “TTATATTGATTTTCGTATGATTTTGGACACATAAGTACCTCGGAGTCACCTAGTGCAG”: the binding signal was 38200 fluorescence intensity (a.u.). With “TTGACTATAATTGATTTGGATAGTTGGCTATAATAAACCTCGGAGTCACCTAGTGCAG”, the binding signal is 54500 fluorescence intensity (a.u.). For “GGATTTGATTGGATAAGCCGCTCGTAAGGACACCGTGCCTCGGAGTCACCTAGTGCAG”, the binding signal was 52300 fluorescence intensity (a.u.). Turning to “ATCACATAAAATTCCAGGGTTAATTGGATCCATGCTACTGCGGAGTCACCTAGTGCAG”, the binding signal was 8150 fluorescence intensity (a.u.). For the sequence “CTGAAATTGAAGTTAAATGCTACTAGTAATAATTGTACTACGGAGTCACCTAGTGCAG”, the binding signal is 30100 fluorescence intensity (a.u.). The same measure for “GAGTAAATTGCACACGGATGCAATCAATTGACCTGTGCTGCGGAGTCACCTAGTGCAG”: 20000 fluorescence intensity (a.u.); for “GAAATAAATTTTGGATTGGCTATGTTAATATGATATGACCCGGAGTCACCTAGTGCAG”: 25900 fluorescence intensity (a.u.); for “GTTCGCGTGATTAATCAAAGCCTATTCCTTGTCACTATGACGGAGTCACCTAGTGCAG”: 12400 fluorescence intensity (a.u.). Turning to “AAGAAAACCTAATTGTTACTACCATTTACCAAACCTACCACGGAGTCACCTAGTGCAG”, the binding signal was 3910 fluorescence intensity (a.u.).

Consider “ACACATGATTTGCATGCCAACCTTATTTCTCCTTCACTTTCGGAGTCACCTAGTGCAG”, for which the binding signal is 16500 fluorescence intensity (a.u.). Consider “CACTGCAAATTAGATCTATATATAGTGAAACATTGTGAGACGGAGTCACCTAGTGCAG”, for which the binding signal is 6780 fluorescence intensity (a.u.). The same measure for “CGCCGTAACAATCAGAACCAATCATGCTCTATGTGTAGTTCGGAGTCACCTAGTGCAG”: 30300 fluorescence intensity (a.u.); for “CCCGTACGTGTTACCTAATCATGATGGGATGCCATAATACCGGAGTCACCTAGTGCAG”: 3570 fluorescence intensity (a.u.); for “ACATTAATGTGATTTCCCATTTCTACCCTATAGTTCAACACGGAGTCACCTAGTGCAG”: 12800 fluorescence intensity (a.u.). The same measure for “AAAGTAGTTAATTACTGCTAATTACATGGATTAGTTGGGTCGGAGTCACCTAGTGCAG”: 33500 fluorescence intensity (a.u.); for “TATTAAATTGACTATAGATGATTTGGAGCTAGTAATTGGCCGGAGTCACCTAGTGCAG”: 36800 fluorescence intensity (a.u.); for “GATTAATTGAAAGTTTACATGGACGACGTTGACTCGGGGCCGGAGTCACCTAGTGCAG”: 54700 fluorescence intensity (a.u.).

Consider “ACGTTGATTAGTTAGTACTAACCTACTCCTACGTGTTAACCGGAGTCACCTAGTGCAG”, for which the binding signal is 30400 fluorescence intensity (a.u.).

Turning to “ATTACATTGACTAATAGATGATTTAGAGCTAATAGTGGGCCGGAGTCACCTAGTGCAG”, the binding signal was 25200 fluorescence intensity (a.u.). Take “GCTATAAAATTGACTATAATTGATTTGGAGCCGGTAGTTGCGGAGTCACCTAGTGCAG”: the binding signal was 63600 fluorescence intensity (a.u.).

On to “TACTAAATTGACTATGGACGATTTAGAGCTCGTAGTTGGCCGGAGTCACCTAGTGCAG”, for which the binding signal was 53600 fluorescence intensity (a.u.). The figure for “AAAATTGACTATAAATGATTTGGAGCCGGTAGTTGGCTATCGGAGTCACCTAGTGCAG” is 51700 fluorescence intensity (a.u.).

On to “GTAATTAATTACTTGATTAACAATTAAATAATAATAGTTACGGAGTCACCTAGTGCAG”, for which the binding signal is 33200 fluorescence intensity (a.u.). As to “CGCGTTGATTAATTAGTCAGTTCGTTAACAACCTCGACTACGGAGTCACCTAGTGCAG”, the binding signal was 53000 fluorescence intensity (a.u.).

For “AAATTACTAATTTACCTATAATTAGTTGGACTCTAGCTCTCGGAGTCACCTAGTGCAG”, the binding signal is 37600 fluorescence intensity (a.u.). Take “TTTAATTTTGAATTTTAATTAATTGGAGTTTACACGGACTCGGAGTCACCTAGTGCAG”: the binding signal was 39800 fluorescence intensity (a.u.).
